FMDV inh: foot and mouth disease virus antiviral activity; FMDV antiviral cell-based qHTS; Potency, µM (top dose mostly 57.9 µM), most hits filed as inhibitors; 410,000 tested, 1.2% active; calls by dose curve; tested in HEK293T cells; also: read-out not given here; nearly all actives have a fitted effect of over 45% in size
HCV inhibitor: HCV inhibition. Huh7.5.1 HCVcc-Cre infection, luciferase reporter, 44 h. Potency, µM (doses to about 41.8 µM), usual class: inhibitors. 340,000 tested, 3.4% active. AID 651820; active = well fitted inhibition curve with a large enough effect; inconclusive = small, poorly fitted or top-dose-only effect, or another doubt; inactive = no such curve, though single readings can be large or run the other way
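A cell-based infection assay in which seeded cells (1,000 per well) receive test compound after 4 h, are inoculated with HCVcc-Cre at approximately 0.5 moi, and are incubated 44 h before luminescence detection.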
HCMV antiviral: inhibitors of human cytomegalovirus; activity change, negative = inhibition, % at 57.5 µM; HFF cells, HCMV-luciferase reporter, 72 h; stronger effect = lower value; 410,000 tested, 4.5% active; in the data active = activity change below about -60%; inconclusive = no clear call, values can overlap the other calls; inactive = above about -39%
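Luciferase read-out from HCMV-luciferase-infected HFFs (MOI 1 PFU/cell) 72 h post infection at 37C; compounds added after 16 h cell attachment; activity normalized between buffer-only basal and Salinomycin (10uM) inhibitor controls.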
Marburg entry inh: Marburg virus entry inhibition; Marburg virus pseudotyped entry inhibition, cell reporter; Potency, µM (series often up to 37.8 µM), hits mostly inhibitors; 300,000 tested, 1.8% active; calls by dose curve; tested in HEK293 cells
LASV entry inh: Lassa virus entry inhibition | Lassa virus pseudotype entry inhibition, cell reporter | Potency, µM (highest dose often 37.9 µM), hits mostly inhibitors | 300,000 tested, 1.2% active; calls by dose curve; tested in HEK293 cells; also: nearly all actives have a fitted effect of over 50% in size
Numbers stand for hits; n = inactive; u = inconclusive; x = no result given; + = active, no number; ! = not active in a repeat. Sampled rows, rich in hits. Any-hit rate of the full collection: about 7.9%.

SMILES | FMDV inh | HCV inhibitor | HCMV antiviral | Marburg entry inh | LASV entry inh
COc1cc(C=NO)nc(-c2ccccn2)c1 | n | u | -100 | u | 1.3µM
Cc1cc(/C=C2\SC(=S)N(Cc3ccco3)C2=O)c(C)n1-c1cccnc1 | n | u | n | n | n
CCS(=O)(=O)N1CC2(CN(C(=O)Cc3ccccn3)[C@@H](CO)c3[nH]c4cc(OC)ccc4c32)C1 | x | x | n | x | x
CCC1CCCCN1C(=O)CSc1n[nH]c(N)n1 (stereo not drawn) | n | n | n | n | n
CCC(=O)c1c[nH]c(C(=O)NCc2ccccc2OC)c1 | n | n | n | u | n
O=C(CSc1nc2ccccc2n1Cc1ccc(F)c(Cl)c1)N1CCN(c2ccc(F)cc2)CC1 | u | x | n | u | x
COc1ccc(N2C(=O)CCC2=O)cc1 | n | n | n | n | n
CC(C)N1C(=O)/C(=C/C=C/c2ccco2)C(=O)N(Cc2ccco2)C1=O | 18µM | u | n | 4µM | u
CCCS(=O)(=O)NC(=O)C1(C)CCCN(C(=O)CCc2cccs2)C1 (stereo not drawn) | n | x | n | x | x
CC(CCc1ccco1)NC(=O)c1cc2c(-c3ccccc3F)nn(C)c2s1 (stereo not drawn) | u | 18µM | n | x | x
Cc1ccccc1NC(=O)C1(C)Cc2ccccc2C(=O)O1 (stereo not drawn) | n | n | n | u | n
COc1cccc(CNC(=O)CNC(=S)N(Cc2ccccc2)Cc2ccccc2F)c1 | n | n | -66 | u | n
CCCS(=O)(=O)NC(=O)C1(C)CCCN(C(=O)CCc2ccccc2)C1 (stereo not drawn) | x | x | -65.1 | x | x
O=C(NCc1ccccc1Cl)c1cccc(NC(=O)c2ccccc2)c1 | n | u | u | u | n
COc1cc(CN(C(=O)COc2ccc(F)cc2)c2ccccn2)cc(OC)c1OC | n | x | n | n | n
Cc1ccc(CNC(=O)c2ccc3nc4[nH]c5ccccc5c4nc3c2)cc1 | x | n | -102 | n | n
COc1cc(OC)c(NC(=O)N2CCc3c([nH]c4ccccc34)C2c2ccccc2F)cc1Cl (stereo not drawn) | n | x | u | x | u
CCOC(=O)N1CCN(S(=O)(=O)N2CCCC(C(=O)NCc3ccc(OC)cc3)C2)CC1 (stereo not drawn) | n | n | + | n | n
Cc1cccc(CNC(=O)c2ccc3nc(-c4ccccc4)c(-c4ccccc4)nc3c2)c1 | n | x | n | n | x
C[C@H]1CCC/C=C/[C@@H]2C[C@H](O)C[C@H]2[C@H](O)/C=C/C(=O)O1 | n | 0.56µM | -98 | x | x
Cc1ccc(C(=O)Nc2cccc(-c3nc(CNC(=O)c4cccc(N(C)C)c4)c(C)o3)c2)s1 | n | x | x | x | x
Cc1nn(-c2ccccc2)c(N)c1N=Nc1ccccc1 | n | u | n | u | u
O=C(CSc1nnc2c(n1)[nH]c1ccccc12)N1CCCCC1 | n | u | u | n | n
Cc1sc2ncn(CC(=O)N3CCN(c4ccc(F)cc4)CC3)c(=O)c2c1S(=O)(=O)N1CCCCC1 | n | x | n | n | n
Cc1cccc(NC(=S)N(Cc2cccs2)Cc2cc3cc(C)ccc3[nH]c2=O)c1 | n | n | n | u | n
SMILES | FMDV inh | HCV inhibitor | HCMV antiviral | Marburg entry inh | LASV entry inh
O=C(NC1CCCCC1)Oc1cc2oc(=O)sc2cc1Cl | 25.1µM | n | n | n | n
Cn1cc([N+](=O)[O-])c(C(=O)Nc2nccs2)n1 | n | u | -96 | x | x
CN1c2ccc(Cl)cc2-c2nc(SCC(=O)NCc3ccc(F)cc3)ncc2S1(=O)=O | n | x | n | x | u
COc1ccc2c(c1)[C@@H](NS(C)(=O)=O)[C@H](C)[C@@H](C(C)C)N2 | x | x | n | x | x
Cn1nc(-c2ccccc2F)c2cc(C(=O)NCc3ccc(Cl)cc3)sc21 | u | x | -71 | n | n
COc1cccc2c(=O)cc(C)n(CC(=O)Nc3cccc(C)c3)c12 | u | 8.91µM | u | n | n
COc1ccc(N=C2S/C(=C\c3cc(C)n(C)c3C)C(=O)N2CC(C)C)cc1 | n | 10µM | n | n | n
Cc1cccc2nc(-c3ccccn3)c(Nc3ccc(F)cc3)n12 | u | x | -97 | u | u
CCOC(=O)N1CCc2c(sc(NC(C)=O)c2C(N)=O)C1 | n | n | n | x | x
O=C(O)c1ccc(NC(=O)c2cn(-c3ccccc3)nc2-c2ccc(Br)cc2)cc1 | n | n | -64! | n | n
COc1ccc2cc(CNc3ccc(C)cc3)c(=O)n(CC(=O)Nc3cccc(C(F)(F)F)c3)c2c1 | n | x | n | x | n
O=c1c2oc3ccccc3c2n(Cc2cccc(F)c2)c(=O)n1Cc1ccc2c(c1)OCO2 | n | x | u | x | n
COc1ccc(NC(=O)Cn2c(=O)n(CCc3ccccc3)c(=O)c3ccccc32)cc1 | n | x | n | n | n
O=C(CNC(=S)N(Cc1ccccc1)Cc1ccccc1F)NCc1ccccc1 | n | n | u | u | u
CCOC(=O)c1cn(-c2ccccc2)nc1-c1cccnc1 | n | 10µM | n | u | n
COc1ccc(CN2C(=O)NC(=O)/C(=C\c3ccco3)C2=O)cc1 | n | n | n | n | n
COc1ccc(-c2noc(CCC(=O)NCCCN3CCC(Cc4ccccc4)CC3)n2)cc1 | u | 2.51µM | u | u | n
CC(C)CN(CCCNC(=O)Cn1ncc2c3ccccc3n(C)c2c1=O)CC(C)C | n | x | n | n | n
COc1ccc(-n2c(=O)c3ccc(C(=O)NCc4ccc(C)cc4)cc3n(CC(=O)Nc3ccc(C)cc3)c2=O)cc1 | n | x | -70.8 | n | n
O=C(Nc1ccc(S(=O)(=O)N2CCCCC2)cc1)C1CCCN(C(=O)c2ccc(Cl)cc2)C1 (stereo not drawn) | u | n | -65 | u | 0.29µM
O=C1CCCc2cc(S(=O)(=O)N3CCCC(C(=O)Nc4ccc(F)c(Cl)c4)C3)ccc2N1 (stereo not drawn) | 32µM | x | n | x | n
Cc1cc(F)c(Nc2ncnc3cc(OCc4ccccc4)ccc23)cc1O | n | x | x | x | x
Cc1cc(=O)c2ccccc2n1Cc1ccccc1 | u | 12.6µM | -69.8 | u | n
COc1ccc(-c2nn(-c3ccccc3)cc2C(=O)NC(=S)NNC(=O)c2ccncc2)cc1 | n | n | -92 | x | x
Cc1cccc(N2CCN(C(=O)CS(=O)(=O)Cc3nc(-c4ccccc4F)oc3C)CC2C)c1 (stereo not drawn) | 35.5µM | 12.6µM | n | n | x
SMILES | FMDV inh | HCV inhibitor | HCMV antiviral | Marburg entry inh | LASV entry inh
O=C(NCc1ccco1)c1cnn2c1N[C@@H](c1ccccc1)C[C@@H]2C(F)(F)F | x | x | x | n | x
Cn1nc(-c2ccccc2F)c2cc(C(=O)Nc3cc(F)ccc3F)sc21 | n | x | n | n | u
O=C(Nc1cccnc1)c1cc(-c2cccnc2)nc2ccc(Br)cc12 | n | n | n | u | n
COc1ccccc1CNC(=O)c1cccc(NC(=O)c2ccccc2)c1 | n | 14µM | u | x | x
COc1ccc(N2C(=O)C(=O)N(c3ccc(OC)cc3)P2(=O)N(CCCl)CCCl)cc1 | n | n | -75 | n | n
CCc1c(C)nc2cc(-c3cc(OC)cc(OC)c3)nn2c1N1CCCC1 | x | u | u | 3.7µM | n
O=c1c(Cl)c(N2CCCCC2)cnn1-c1nc2ccccc2[nH]1 | u | n | -61 | u | u
